Experimental data as given in paper PMC7862700, “An all-to-all approach to the identification of sequence-specific readers for epigenetic DNA modifications on cytosine”.

Experiments:
Assay in all cases: DAPPL (digital affinity profiling via proximity ligation, sequencing); 10 mM Tris-HCl pH 7.5, 50 mM NaCl, 1 mM DTT, 4% glycerol, room temperature, 30 min; GST-TFs on glutathione beads, 16-mer random dsDNA library, 0.1% formaldehyde crosslink after washing; high values mean tight binding
[1] = target: T1, FLI1 (Homo sapiens, UniProt Q01543 1-452); conditions: protein: recombinant; tags: N-terminal GST; dsDNA, one strand shown
T1 sequence: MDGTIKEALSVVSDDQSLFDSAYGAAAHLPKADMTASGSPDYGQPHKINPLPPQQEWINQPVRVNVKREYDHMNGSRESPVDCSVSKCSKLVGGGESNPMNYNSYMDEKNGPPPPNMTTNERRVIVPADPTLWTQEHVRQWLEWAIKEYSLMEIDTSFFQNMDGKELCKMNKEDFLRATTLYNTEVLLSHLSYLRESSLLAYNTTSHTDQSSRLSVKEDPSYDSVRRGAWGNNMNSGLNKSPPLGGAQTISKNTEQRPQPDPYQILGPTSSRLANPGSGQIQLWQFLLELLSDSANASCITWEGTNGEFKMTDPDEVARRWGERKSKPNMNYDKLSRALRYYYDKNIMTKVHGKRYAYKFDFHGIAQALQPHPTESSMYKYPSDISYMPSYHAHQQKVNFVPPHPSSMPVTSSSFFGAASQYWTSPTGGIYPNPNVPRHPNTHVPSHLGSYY
Method in brief: (§1)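 Human transcription factors fused to GST were expressed in yeast, captured on glutathione beads, given DNA barcodes and pooled with a GST-only negative control. Pools were incubated with 200 nmole of a 16-mer random double-stranded DNA library in Tris/NaCl/DTT/glycerol buffer at room temperature for 30 min. They were then washed, crosslinked with 0.1% formaldehyde, proximity-ligated (BsaI/T4 ligase, 1 h, 37 °C), PCR-amplified and sequenced on an Illumina NextSeq500. Binding signal is each 6-mer's read frequency for a factor divided by its frequency for the GST control.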

[2] = target: T2, ELK1 (Homo sapiens, UniProt P19419 1-428); conditions: protein: recombinant; tags: N-terminal GST; dsDNA, one strand shown
T2 sequence: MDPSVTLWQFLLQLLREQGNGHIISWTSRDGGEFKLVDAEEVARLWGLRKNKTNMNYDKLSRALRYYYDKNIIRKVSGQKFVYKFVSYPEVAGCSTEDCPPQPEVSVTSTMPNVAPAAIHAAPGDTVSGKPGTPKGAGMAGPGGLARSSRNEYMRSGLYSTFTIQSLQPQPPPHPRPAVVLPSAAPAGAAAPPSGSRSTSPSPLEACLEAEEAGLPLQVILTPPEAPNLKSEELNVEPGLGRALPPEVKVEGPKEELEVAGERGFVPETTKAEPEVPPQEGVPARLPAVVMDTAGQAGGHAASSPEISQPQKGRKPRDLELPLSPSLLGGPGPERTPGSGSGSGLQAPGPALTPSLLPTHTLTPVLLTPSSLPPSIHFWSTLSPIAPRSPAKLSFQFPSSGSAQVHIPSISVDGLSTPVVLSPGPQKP
Method in brief: as §1

[3] = target: T3, GABPA (Homo sapiens, UniProt Q06546 1-454); conditions: protein: recombinant; tags: N-terminal GST; dsDNA, one strand shown
T3 sequence: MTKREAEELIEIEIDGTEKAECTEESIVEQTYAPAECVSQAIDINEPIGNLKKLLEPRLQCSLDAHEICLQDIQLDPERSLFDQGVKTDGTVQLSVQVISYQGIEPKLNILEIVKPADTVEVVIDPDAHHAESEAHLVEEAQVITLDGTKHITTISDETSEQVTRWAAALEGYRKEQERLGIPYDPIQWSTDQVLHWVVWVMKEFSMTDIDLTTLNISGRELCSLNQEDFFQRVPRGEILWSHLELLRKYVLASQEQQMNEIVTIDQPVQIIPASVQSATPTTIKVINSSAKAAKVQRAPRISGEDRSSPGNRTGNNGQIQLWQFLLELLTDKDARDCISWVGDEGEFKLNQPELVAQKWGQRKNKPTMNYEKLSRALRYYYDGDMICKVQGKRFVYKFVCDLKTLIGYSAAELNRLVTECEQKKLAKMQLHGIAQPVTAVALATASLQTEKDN
Method in brief: as §1

[4] = target: T4, ERG (Homo sapiens, UniProt P11308 1-479); conditions: protein: recombinant; tags: N-terminal GST; dsDNA, one strand shown
T4 sequence: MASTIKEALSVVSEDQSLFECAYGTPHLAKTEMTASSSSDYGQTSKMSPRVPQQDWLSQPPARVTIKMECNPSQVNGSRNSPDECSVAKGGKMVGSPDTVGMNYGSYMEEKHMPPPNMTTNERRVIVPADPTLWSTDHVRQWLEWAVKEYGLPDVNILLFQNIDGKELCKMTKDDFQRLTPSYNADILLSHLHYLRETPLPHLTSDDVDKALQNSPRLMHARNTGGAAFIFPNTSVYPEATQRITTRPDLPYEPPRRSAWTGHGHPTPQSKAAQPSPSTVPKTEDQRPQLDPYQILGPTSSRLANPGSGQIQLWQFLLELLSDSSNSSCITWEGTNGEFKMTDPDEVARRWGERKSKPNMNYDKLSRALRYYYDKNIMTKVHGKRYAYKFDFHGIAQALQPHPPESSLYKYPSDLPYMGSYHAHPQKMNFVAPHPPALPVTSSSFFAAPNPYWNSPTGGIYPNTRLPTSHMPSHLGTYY
Method in brief: as §1

[5] = target: ELF1 (Homo sapiens, UniProt P32519 1-619); conditions: protein: recombinant; tags: N-terminal GST; dsDNA, one strand shown
Method in brief: as §1

[6] = target: T5, EHF (Homo sapiens, UniProt Q9NZC4 1-300); conditions: protein: recombinant; tags: N-terminal GST; dsDNA, one strand shown
T5 sequence: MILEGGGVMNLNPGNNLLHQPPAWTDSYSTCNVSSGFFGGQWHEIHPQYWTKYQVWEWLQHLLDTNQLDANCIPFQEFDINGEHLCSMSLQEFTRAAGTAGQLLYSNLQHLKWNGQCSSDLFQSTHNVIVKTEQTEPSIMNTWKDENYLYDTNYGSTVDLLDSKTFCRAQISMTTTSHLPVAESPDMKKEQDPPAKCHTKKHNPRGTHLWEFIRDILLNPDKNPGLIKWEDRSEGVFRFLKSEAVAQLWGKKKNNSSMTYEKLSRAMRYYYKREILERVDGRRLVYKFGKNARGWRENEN
Method in brief: as §1

[7] = target: SPI1 (Homo sapiens, UniProt P17947 1-270); conditions: protein: recombinant; tags: N-terminal GST; dsDNA, one strand shown
Method in brief: as §1

[8] = target: SPIB (Homo sapiens, UniProt Q01892 1-262); conditions: protein: recombinant; tags: N-terminal GST; dsDNA, one strand shown
Method in brief: as §1

[9] = target: T6, ELK3 (Homo sapiens, UniProt P41970 1-407); conditions: protein: recombinant; tags: N-terminal GST; dsDNA, one strand shown
T6 sequence: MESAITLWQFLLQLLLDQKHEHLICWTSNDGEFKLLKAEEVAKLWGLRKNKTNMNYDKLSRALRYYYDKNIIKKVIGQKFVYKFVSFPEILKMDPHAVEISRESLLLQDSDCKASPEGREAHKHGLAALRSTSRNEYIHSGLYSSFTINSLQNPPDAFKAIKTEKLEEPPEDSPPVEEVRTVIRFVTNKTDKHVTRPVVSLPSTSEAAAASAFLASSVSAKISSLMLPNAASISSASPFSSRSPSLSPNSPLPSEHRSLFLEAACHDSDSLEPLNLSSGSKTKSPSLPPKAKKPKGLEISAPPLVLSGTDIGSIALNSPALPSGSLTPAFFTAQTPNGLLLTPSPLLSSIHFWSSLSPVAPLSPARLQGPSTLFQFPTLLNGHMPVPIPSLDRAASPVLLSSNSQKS
Method in brief: as §1

[10] = target: T7, FEV (Homo sapiens, UniProt Q99581 1-238); conditions: protein: recombinant; tags: N-terminal GST; dsDNA, one strand shown
T7 sequence: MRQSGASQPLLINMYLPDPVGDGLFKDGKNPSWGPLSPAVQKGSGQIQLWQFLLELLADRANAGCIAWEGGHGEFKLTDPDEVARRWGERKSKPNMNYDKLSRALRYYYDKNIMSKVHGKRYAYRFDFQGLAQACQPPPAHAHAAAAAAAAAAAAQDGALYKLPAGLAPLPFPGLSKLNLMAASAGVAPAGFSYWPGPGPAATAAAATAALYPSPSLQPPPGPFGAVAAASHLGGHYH
Method in brief: as §1

[11] = target: ETV5 (Homo sapiens, UniProt P41161 1-510); conditions: protein: recombinant; tags: N-terminal GST; dsDNA, one strand shown
Method in brief: as §1

[12] = target: HSF1 (Homo sapiens, UniProt Q00613 1-529); conditions: protein: recombinant; tags: N-terminal GST; chain copies: 3; dsDNA, one strand shown
Method in brief: as §1

[13] = target: T8, SPIC (Homo sapiens, UniProt Q8N5J4 1-248); conditions: protein: recombinant; tags: N-terminal GST; dsDNA, one strand shown
T8 sequence: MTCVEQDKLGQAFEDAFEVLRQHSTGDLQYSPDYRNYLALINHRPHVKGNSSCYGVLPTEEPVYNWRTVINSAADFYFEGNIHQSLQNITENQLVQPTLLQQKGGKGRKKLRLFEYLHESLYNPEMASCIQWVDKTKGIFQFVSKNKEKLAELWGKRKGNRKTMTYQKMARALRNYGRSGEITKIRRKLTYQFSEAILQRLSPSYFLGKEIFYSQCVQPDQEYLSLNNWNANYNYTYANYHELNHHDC
Method in brief: as §1

[14] = target: ELF4 (Homo sapiens, UniProt Q99607 1-663); conditions: protein: recombinant; tags: N-terminal GST; dsDNA, one strand shown
Method in brief: as §1

[15] = target: T9, ELK4 (Homo sapiens, UniProt P28324-2 1-405); conditions: protein: recombinant; tags: N-terminal GST; dsDNA, one strand shown
T9 sequence: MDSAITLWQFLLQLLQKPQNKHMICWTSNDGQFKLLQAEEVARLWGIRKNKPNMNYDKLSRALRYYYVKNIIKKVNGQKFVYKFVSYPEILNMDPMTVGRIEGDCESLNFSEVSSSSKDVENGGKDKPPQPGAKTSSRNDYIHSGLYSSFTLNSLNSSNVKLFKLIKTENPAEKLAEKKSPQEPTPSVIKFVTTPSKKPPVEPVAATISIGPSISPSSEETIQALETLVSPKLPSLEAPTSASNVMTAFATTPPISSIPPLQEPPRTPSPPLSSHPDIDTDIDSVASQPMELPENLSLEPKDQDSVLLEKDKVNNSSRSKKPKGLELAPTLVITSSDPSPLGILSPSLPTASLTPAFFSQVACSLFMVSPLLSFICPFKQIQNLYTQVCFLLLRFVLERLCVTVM
Method in brief: as §1

[16] = target: T10, ETV2 (Homo sapiens, UniProt O00321 1-342); conditions: protein: recombinant; tags: N-terminal GST; dsDNA, one strand shown
T10 sequence: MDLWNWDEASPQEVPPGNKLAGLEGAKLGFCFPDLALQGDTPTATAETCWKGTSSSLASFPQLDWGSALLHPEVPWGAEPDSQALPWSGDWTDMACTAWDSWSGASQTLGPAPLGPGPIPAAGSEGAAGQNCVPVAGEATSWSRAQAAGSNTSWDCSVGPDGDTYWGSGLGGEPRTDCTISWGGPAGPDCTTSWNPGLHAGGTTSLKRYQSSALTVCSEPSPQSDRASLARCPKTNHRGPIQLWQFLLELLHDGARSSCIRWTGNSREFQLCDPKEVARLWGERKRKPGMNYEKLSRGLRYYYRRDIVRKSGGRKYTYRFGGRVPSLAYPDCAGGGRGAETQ
Method in brief: as §1

[17] = target: T11, ELF3 (Homo sapiens, UniProt P78545 1-371); conditions: protein: recombinant; tags: N-terminal GST; dsDNA, one strand shown
T11 sequence: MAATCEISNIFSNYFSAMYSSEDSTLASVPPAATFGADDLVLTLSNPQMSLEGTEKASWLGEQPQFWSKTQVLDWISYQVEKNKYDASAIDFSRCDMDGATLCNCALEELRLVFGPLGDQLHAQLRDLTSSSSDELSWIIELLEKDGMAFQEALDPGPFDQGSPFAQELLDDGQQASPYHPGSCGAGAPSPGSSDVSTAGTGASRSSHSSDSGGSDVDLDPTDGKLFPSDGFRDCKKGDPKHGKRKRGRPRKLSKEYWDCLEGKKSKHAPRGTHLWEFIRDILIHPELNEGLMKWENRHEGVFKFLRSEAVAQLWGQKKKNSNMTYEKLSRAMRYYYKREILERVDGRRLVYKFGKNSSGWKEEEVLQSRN
Method in brief: as §1

[18] = target: CRX (Homo sapiens, UniProt O43186 1-299); conditions: protein: recombinant; tags: N-terminal GST; dsDNA, one strand shown
Method in brief: as §1

[19] = target: ETV1 (Homo sapiens, UniProt P50549 1-477); conditions: protein: recombinant; tags: N-terminal GST; dsDNA, one strand shown
Method in brief: as §1

Chain of CRX (O43186 whole entry): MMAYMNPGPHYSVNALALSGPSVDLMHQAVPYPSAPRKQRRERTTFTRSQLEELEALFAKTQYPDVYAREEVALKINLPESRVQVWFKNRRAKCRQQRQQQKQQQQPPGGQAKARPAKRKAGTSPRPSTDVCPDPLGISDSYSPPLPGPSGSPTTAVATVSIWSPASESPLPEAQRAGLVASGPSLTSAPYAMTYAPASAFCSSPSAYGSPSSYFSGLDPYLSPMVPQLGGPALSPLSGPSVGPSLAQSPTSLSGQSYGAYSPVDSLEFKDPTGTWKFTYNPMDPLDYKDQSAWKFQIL
Chain of ELF4 (Q99607 whole entry): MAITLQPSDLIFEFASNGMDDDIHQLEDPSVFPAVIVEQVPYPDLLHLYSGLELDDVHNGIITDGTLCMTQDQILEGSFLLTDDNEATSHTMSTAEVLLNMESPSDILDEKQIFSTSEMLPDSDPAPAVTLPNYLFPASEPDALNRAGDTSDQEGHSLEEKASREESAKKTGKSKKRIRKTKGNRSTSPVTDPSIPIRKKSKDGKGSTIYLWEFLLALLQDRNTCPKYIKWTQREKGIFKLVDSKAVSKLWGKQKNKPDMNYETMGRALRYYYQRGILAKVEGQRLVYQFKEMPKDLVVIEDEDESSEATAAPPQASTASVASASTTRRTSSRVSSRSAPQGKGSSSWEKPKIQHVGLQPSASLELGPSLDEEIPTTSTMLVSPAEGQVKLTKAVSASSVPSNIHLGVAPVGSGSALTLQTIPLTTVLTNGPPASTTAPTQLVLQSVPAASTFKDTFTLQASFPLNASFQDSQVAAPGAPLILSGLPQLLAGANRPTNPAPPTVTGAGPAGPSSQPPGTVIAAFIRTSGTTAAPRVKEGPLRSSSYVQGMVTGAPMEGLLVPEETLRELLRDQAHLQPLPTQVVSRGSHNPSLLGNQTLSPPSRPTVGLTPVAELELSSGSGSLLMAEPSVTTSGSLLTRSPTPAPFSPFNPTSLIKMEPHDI
Chain of ETV1 (P50549 whole entry): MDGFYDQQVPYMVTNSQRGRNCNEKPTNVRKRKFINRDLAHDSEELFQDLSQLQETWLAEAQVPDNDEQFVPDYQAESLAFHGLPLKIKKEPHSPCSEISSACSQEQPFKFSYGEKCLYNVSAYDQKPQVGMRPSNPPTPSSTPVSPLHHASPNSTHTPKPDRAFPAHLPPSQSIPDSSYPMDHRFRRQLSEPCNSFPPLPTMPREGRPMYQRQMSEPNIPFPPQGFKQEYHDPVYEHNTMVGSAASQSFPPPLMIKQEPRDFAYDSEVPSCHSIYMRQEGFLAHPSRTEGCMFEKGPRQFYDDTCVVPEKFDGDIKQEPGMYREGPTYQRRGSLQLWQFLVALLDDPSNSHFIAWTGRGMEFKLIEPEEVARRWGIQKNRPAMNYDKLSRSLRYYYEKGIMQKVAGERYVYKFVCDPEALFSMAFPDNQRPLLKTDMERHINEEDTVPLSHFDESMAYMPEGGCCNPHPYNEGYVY
Chain of ELF1 (P32519 whole entry): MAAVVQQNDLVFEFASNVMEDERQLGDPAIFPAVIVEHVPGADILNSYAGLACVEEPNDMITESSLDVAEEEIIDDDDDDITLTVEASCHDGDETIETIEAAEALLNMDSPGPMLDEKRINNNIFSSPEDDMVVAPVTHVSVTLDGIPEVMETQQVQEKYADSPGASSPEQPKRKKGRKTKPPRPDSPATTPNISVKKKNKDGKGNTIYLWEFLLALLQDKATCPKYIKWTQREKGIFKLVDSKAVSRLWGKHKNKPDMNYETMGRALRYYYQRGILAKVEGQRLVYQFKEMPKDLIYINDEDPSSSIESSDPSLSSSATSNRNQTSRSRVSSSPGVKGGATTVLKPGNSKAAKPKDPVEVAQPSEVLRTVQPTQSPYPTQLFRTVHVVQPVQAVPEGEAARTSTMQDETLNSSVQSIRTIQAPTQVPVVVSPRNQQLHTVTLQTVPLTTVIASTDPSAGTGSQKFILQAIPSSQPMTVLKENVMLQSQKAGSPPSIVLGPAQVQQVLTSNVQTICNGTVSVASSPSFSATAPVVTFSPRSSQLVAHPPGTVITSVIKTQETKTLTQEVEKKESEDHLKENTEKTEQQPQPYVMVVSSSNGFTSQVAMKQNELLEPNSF
Chain of ETV5 (P41161 whole entry): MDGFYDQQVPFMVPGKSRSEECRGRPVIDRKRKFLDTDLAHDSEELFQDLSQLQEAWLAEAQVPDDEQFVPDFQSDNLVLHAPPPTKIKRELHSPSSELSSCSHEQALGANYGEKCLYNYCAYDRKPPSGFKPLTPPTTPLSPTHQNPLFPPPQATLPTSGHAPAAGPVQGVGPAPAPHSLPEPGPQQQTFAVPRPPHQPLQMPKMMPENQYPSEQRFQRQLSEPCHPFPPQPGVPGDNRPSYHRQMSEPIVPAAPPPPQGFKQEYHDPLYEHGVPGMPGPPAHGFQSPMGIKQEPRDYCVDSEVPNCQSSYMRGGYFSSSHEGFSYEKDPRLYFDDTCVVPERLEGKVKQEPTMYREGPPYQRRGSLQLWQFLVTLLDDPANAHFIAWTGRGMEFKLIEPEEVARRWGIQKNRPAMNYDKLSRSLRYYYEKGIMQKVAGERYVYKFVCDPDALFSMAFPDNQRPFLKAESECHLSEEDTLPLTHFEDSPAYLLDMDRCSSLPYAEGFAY
Chain of HSF1 (Q00613 whole entry): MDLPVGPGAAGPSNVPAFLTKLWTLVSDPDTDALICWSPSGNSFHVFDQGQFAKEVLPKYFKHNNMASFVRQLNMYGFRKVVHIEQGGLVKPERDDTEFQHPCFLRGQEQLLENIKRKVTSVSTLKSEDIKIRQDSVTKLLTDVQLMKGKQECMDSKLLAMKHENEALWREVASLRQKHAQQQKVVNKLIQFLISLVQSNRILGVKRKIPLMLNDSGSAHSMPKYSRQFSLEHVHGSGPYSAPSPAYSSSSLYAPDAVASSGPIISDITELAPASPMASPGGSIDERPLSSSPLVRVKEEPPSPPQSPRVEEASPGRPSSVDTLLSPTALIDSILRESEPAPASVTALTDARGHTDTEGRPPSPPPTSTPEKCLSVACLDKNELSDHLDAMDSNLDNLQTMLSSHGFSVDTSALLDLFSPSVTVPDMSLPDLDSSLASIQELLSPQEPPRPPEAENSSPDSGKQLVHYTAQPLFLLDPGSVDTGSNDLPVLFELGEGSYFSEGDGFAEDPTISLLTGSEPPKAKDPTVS
Chain of SPIB (Q01892 whole entry): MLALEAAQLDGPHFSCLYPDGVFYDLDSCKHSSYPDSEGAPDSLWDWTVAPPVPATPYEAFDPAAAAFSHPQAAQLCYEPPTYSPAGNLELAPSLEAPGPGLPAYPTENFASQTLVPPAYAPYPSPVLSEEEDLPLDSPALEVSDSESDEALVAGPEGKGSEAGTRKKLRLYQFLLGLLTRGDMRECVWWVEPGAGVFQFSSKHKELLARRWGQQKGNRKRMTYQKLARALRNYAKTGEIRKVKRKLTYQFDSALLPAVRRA

With CTTGTA the binding signal [1] was 1.5 fold enrichment (6-mer frequency, TF over GST control), the binding signal [2] was 1.36 fold enrichment (6-mer frequency, TF over GST control) and the binding signal [3] was 1.37 fold enrichment (6-mer frequency, TF over GST control). The binding signal [4] was 1.33 fold enrichment (6-mer frequency, TF over GST control), the binding signal [5] was 1.41 fold enrichment (6-mer frequency, TF over GST control) and the binding signal [6] was 1.42 fold enrichment (6-mer frequency, TF over GST control). For the same sequence, the binding signal [7] was 1.39 fold enrichment (6-mer frequency, TF over GST control), the binding signal [8] was 1.44 fold enrichment (6-mer frequency, TF over GST control) and the binding signal [9] was 1.25 fold enrichment (6-mer frequency, TF over GST control). For the same sequence, the binding signal [10] was 1.32 fold enrichment (6-mer frequency, TF over GST control), the binding signal [11] was 1.33 fold enrichment (6-mer frequency, TF over GST control) and the binding signal [12] was 1.34 fold enrichment (6-mer frequency, TF over GST control). The binding signal [13] was 1.22 fold enrichment (6-mer frequency, TF over GST control), the binding signal [14] was 1.37 fold enrichment (6-mer frequency, TF over GST control) and the binding signal [15] was 1.64 fold enrichment (6-mer frequency, TF over GST control). For the same sequence, the binding signal [16] was 1.41 fold enrichment (6-mer frequency, TF over GST control), the binding signal [17] was 1.27 fold enrichment (6-mer frequency, TF over GST control) and the binding signal [18] was 1.27 fold enrichment (6-mer frequency, TF over GST control). For the same sequence, the binding signal [19] was 1.41 fold enrichment (6-mer frequency, TF over GST control).
